An excerpt weighted towards active compounds, which were near 3.8% of everything screened.
tim10-1 inh: growth inhibitors of tim10-1 mutant yeast, primary screen, luminescence, uHTS; S. cerevisiae tim10-1 ts strain growth, BacTiter-Glo, 24 h; inhibition, % at 20 µM; 330,000 compounds, 2.2% hits; AID 463190, 2010;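 active means inhibition of at least 40%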;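 further: mutant grown at 25 °C; 0% = DMSO wells with yeast and 100% = wells holding no yeast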
TIM10 inh: growth inhibitors of isogenic TIM10 control yeast, primary screen, counter-screen for tim10-1 yeast inhibitor project, luminescence, uHTS; S. cerevisiae TIM10 strain growth, BacTiter-Glo luminescence, 24 h; inhibition, % at 10 µM; AID 463195, 2010; 330,000 compounds, 1.4% hits;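 active means inhibition of 40% or more at the single tested concentration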;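 further: wild-type TIM10 isogenic control strain grown at permissive 25 °C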
tim23-1 inh: growth inhibitors of tim23-1 mutant yeast, primary screen, luminescence, uHTS. inhibition, % at 20 µM. S. cerevisiae tim23-1 growth, BacTiter-Glo luminescence, 24 h. 330,000 compounds, 1.3% hits;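 active means growth inhibition of the mutant yeast at or above 50%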;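 further: temperature-sensitive mutant grown at 25 °C; plate controls were DMSO-treated mutant yeast for no effect and medium wells lacking yeast for full effect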
PfHsp90 set2: growth inhibition of PfHsp90-expressing yeast, primary screen, antimalarial PfHsp90 inhibitor project, S. cerevisiae, BacTiter-Glo luminescence, single point, set 2; BacTiter-Glo ATP, 48 h; yeast lacking PDR1 and PDR3 efflux regulators; inhibition, % at 9.4 µM; 310,000 compounds, 0.32% hits; AID 504621, 2011;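 active means every replicate shows inhibition above about 80%, whatever the replicate mean, limit read from the data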;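 further: 0% = DMSO neutral controls and 100% = 20 µM radicicol positive controls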
Beta2AR agonist: beta2AR agonists driving receptor internalization, primary screen, cell-based, FAP fluorogen, flow cytometry; Beta-2 adrenergic receptor (Homo sapiens), P07550; Am2.2-beta2AR cells; response, % (no concentration beside the values); 340,000 compounds, 0.43% hits; AID 504454, 2011;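 active means response above a set limit, near 3 SD of response in nonfluorescent compounds, cut at about 42% in these data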
Target sequence (P07550 whole entry, looked up): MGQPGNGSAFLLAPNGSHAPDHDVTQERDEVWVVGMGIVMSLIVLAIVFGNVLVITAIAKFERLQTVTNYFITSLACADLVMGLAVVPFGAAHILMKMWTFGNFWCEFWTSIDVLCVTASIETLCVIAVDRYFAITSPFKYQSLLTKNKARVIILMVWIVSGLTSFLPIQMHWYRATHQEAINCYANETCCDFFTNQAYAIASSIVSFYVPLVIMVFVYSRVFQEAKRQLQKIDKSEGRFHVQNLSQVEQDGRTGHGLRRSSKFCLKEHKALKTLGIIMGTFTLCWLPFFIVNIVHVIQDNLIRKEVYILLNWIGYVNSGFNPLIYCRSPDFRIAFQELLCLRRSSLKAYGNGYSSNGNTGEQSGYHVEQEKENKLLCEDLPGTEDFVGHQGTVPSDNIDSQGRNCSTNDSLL
tim10-1 confirm: growth inhibitors of tim10-1 mutant yeast, confirmation, single concentration, luminescence, S. cerevisiae; shares compounds with tim10-1 inh; S. cerevisiae tim10-1 ts strain growth, BacTiter-Glo, 24 h; inhibition, % at 20 µM; 7,400 compounds, 56% hits; AID 463213, 2010;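 active means inhibition of yeast growth at or above a set limit in either of two repeat tests at 20 µM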;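 further: tim10-1 mutant grown at permissive 25 °C to find synthetic lethal compounds; 0% = DMSO yeast wells and 100% = medium wells without yeast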
Numbers without * were called inactive; . = no result shown.

SMILES | tim10-1 inh | TIM10 inh | tim23-1 inh | PfHsp90 set2 | Beta2AR agonist | tim10-1 confirm
C=CCSc1nc2c(c(C3CC=CCC3)c1C#N)CCC2 (stereo not given) | 41* | 17 | 35 | -2 | -2 | 60*
CC1CCc2nc(NC(=O)c3ccco3)sc2C1 (stereo not given) | 45* | 39 | 18 | 17 | -3 | 31*
COc1ccc(Cc2ccccc2C(=O)O)cc1 | . | . | . | -23 | -3 | .
COc1ccccc1-c1ccc(/C=C2/C=C(CC(C)C)OC2=O)o1 | 42* | 22 | 31 | 6 | 2 | 36*
CN(c1nc2ccccc2n2c(C3CC3)nnc12)S(=O)(=O)c1ccccc1 | 16 | -6 | 10 | 18 | -1 | .
Fc1ccc(NC(=S)Nc2ccccc2N2CCOCC2)cc1Cl | 44* | 9 | 32 | -25 | -3 | 39*
Cc1ccc(OC(=O)C2CSC3(C)CCC(=O)N23)c(Br)c1 (stereo not given) | 49* | 7 | 39 | -31 | 3 | 20
CCn1nc(C)c(C(=O)Nc2cc(Oc3ccc(Cl)cc3)cc([N+](=O)[O-])c2)c1C | 49* | 40 | 44 | . | -4 | 36*
Cc1cc(-c2ccccc2)n[nH]1 | 8 | -7 | 10 | 6 | -1 | .
O=C(c1cc(C2CC2)nn1-c1ccccc1)N1CCN(c2ccccc2O)CC1 | 22 | 24 | 49 | -25 | 6 | .
Cc1nn(-c2ccc(F)cc2F)c2c1-c1nc(N3CCCC3)ncc1CC2 | 45* | 35 | 28 | -14 | 4 | 20
C/C(=N\NC(=O)c1cc(C)nc2ccccc12)c1cccc(Cl)c1 | 7 | 11 | 15 | -23 | -4 | .
CCCCN(Cc1ccco1)C(=O)C1CCCN(c2ncnc3c2nc2n3CCCCC2)C1 (stereo not given) | 41* | 15 | 34 | -11 | -2 | -2
CCCCN(CC)c1nc(-c2ccncc2)nc2ccccc12 | 43* | 25 | 39 | -65 | 11 | 15
CNCCCC1c2ccccc2C=Cc2ccccc21 | 13 | 5 | -11 | 10 | 17 | .
CCC(=O)Nc1ccc(NC(=O)C23CC4CC(CC(C4)C2)C3)cn1 | 33 | 25 | 28 | 23 | 1 | .
CNC(=S)NNC(=O)c1cc(-c2cccnc2)nc2ccccc12 | 49* | 34 | 49 | 55 | -10 | 40*
COc1ccc(N2CCN(C(=O)COC(=O)Cc3c(F)cccc3Cl)CC2)cc1 | 45* | 16 | 39 | -17 | -6 | 24
Cc1cc(Cl)ccc1NC(=O)CCC(=O)N/N=C/c1cccnc1 | -5 | 6 | 4 | 19 | 10 | .
C=CC[C@@H](CC(=O)OC(C)(C)C)C(=O)OC[C@@H]1CCCN1C(=O)[C@@H](CC=C)CC(=O)N(CCO)Cc1ccccc1 | 18 | 11 | 28 | . | 1 | .
CCOc1cc2nc3c4ccccc4n(C)c3nc2cc1OCC | 47* | 11 | 20 | -12 | 6 | 17
COc1cccc(/C=N/NC(=O)C(=O)N/N=C/c2cccc(OC)c2O)c1O | . | . | . | -9 | -5 | .
COc1ccc(-c2cnc(SCC(=O)Nc3cc(C)on3)n2Cc2ccco2)cc1 | 44* | 8 | 18 | -5 | 2 | 21
COc1ccc(Cl)cc1NC(=O)CSc1nc(C)cc(C)n1 | 41* | -1 | 30 | 2 | -22 | 17
Cc1cccc(C(=O)O/N=C(/c2ccccc2)c2ccncc2)c1 | 41* | 31 | 37 | . | 2 | 42*
SMILES | tim10-1 inh | TIM10 inh | tim23-1 inh | PfHsp90 set2 | Beta2AR agonist | tim10-1 confirm
COC(=O)c1cn(-c2ccc(Cl)cc2)c(=O)c2ccccc12 | 44* | 25 | 39 | -22 | 3 | 29
CC(=O)c1ccc(NC(=O)C2CCN(S(=O)(=O)c3cccc4cccnc34)CC2)cc1 | 41* | 18 | 37 | 7 | -7 | 29
COc1ccc(/C=N/c2c(-c3ccc(OC)cc3)nc3n2CCS3)cc1 | 40* | 6 | 45 | -10 | -14 | 0
O=C(CSc1ccccc1C(=O)NCc1ccccc1)NC1CCCCCCC1 | 25 | 31 | 18 | -74 | -39 | .
CC1CCCCN1C(=O)c1cccc(NC2=C(Cl)C(=O)N(Cc3ccccc3)C2=O)c1 (stereo not given) | 51* | 35 | 49 | . | 7 | 35*
COc1ccc(N(CC(=O)NCc2ccco2)C(=O)CCC(=O)Nc2nccs2)c(OC)c1 | -6 | 9 | 21 | -8 | 1 | .
Cc1ccccc1Oc1cc(NC(=O)CCCn2nc(C)c([N+](=O)[O-])c2C)cc([N+](=O)[O-])c1 | 8 | 9 | 24 | 12 | 8 | .
CC(=O)NC12CC3CC(C1)CC(C(=O)Nc1cccc(S(=O)(=O)N4CCCCCC4)c1)(C3)C2 | . | . | . | 24 | 6 | .
Cc1ccc(-c2csc(=S)n2CC(=O)OCC(=O)NCc2ccco2)cc1 | 41* | 6 | 22 | . | 8 | 20
Cc1cc(NC(=O)COC(=O)[C@@H]2CCCN2C(=O)c2cccs2)no1 | . | . | . | -8 | 7 | .
CCCCn1c(N)c(N(CCC(C)C)C(=O)COC(=O)Cc2ccc(Cl)cc2)c(=O)[nH]c1=O | . | . | . | 37 | -1 | .
O=c1oc2cc(Oc3ccc(C(F)(F)F)cc3[N+](=O)[O-])ccc2c2c1CCC2 | 11 | 4 | 6 | -8 | -11 | .
O=c1c2ccccc2n(Cc2cccc(F)c2)c(=O)n1C1CCCC1 | 35 | 25 | 33 | 10 | 3 | .
Cc1cccc(NC(=S)N/N=C/c2cccc(O)c2)c1C | 24 | 31 | 14 | 4 | -10 | .
CCCCN(C(=O)C1=COCCO1)c1c(N)n(Cc2ccccc2)c(=O)[nH]c1=O | 43* | -1 | 23 | 0 | -5 | 5
Cn1c2ccccc2c(=O)c2ccc(C#CC3(O)CCCCC3)cc21 | 47* | -5 | -5 | 2 | 29 | 34*
COc1ccc(Br)c(-c2nnc(CS(=O)(=O)c3ccccc3)o2)c1 | 46* | 24 | 48 | 2 | -9 | 39*
C=C1CCC[C@]2(C)C[C@H]3OC(=O)C(CNCC(C)C)[C@H]3CC12 (stereo not given in full) | 42* | 3 | 31 | 25 | 5 | 36*
CCn1cc(C(=O)NC(C)C23CC4CC(CC(C4)C2)C3)cn1 (stereo not given) | 22 | 16 | 23 | 7 | -1 | .
